Tests used:
Assay in all cases: DAPPL (digital affinity profiling via proximity ligation, sequencing); 10 mM Tris-HCl pH 7.5, 50 mM NaCl, 1 mM DTT, 4% glycerol, room temperature, 30 min; GST-TFs on glutathione beads, 16-mer random dsDNA library, 0.1% formaldehyde crosslink after washing; high values mean tight binding
FLI1 = target: T1, FLI1 (Homo sapiens, UniProt Q01543 1-452); details: protein: recombinant; tags: N-terminal GST; dsDNA, one strand shown
T1 sequence: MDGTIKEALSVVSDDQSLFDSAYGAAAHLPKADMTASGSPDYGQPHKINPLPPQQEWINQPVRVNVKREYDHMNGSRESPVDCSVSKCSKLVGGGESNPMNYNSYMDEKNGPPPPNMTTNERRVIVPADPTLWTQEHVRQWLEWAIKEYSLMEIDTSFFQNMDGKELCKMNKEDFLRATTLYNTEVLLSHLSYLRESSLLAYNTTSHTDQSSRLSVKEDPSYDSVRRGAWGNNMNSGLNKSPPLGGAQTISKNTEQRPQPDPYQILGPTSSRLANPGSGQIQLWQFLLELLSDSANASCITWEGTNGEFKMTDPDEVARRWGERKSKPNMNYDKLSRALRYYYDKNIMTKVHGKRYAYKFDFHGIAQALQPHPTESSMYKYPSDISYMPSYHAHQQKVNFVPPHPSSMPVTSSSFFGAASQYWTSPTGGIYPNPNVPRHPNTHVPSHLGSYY
Outline: (§1)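 Each value of binding signal is a hexamer's read frequency for a factor divided by the same hexamer's frequency in the tag-only sample. Barcoded, bead-captured GST fusions of human transcription factors made in yeast were pooled with that sample and incubated with 200 nmole of a random double-stranded 16-mer DNA library in Tris/NaCl/DTT/glycerol buffer at room temperature for 30 min. Washing, 0.1% formaldehyde crosslinking, proximity ligation, PCR and Illumina NextSeq500 sequencing followed.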

ELK1 = target: T2, ELK1 (Homo sapiens, UniProt P19419 1-428); details: protein: recombinant; tags: N-terminal GST; dsDNA, one strand shown
T2 sequence: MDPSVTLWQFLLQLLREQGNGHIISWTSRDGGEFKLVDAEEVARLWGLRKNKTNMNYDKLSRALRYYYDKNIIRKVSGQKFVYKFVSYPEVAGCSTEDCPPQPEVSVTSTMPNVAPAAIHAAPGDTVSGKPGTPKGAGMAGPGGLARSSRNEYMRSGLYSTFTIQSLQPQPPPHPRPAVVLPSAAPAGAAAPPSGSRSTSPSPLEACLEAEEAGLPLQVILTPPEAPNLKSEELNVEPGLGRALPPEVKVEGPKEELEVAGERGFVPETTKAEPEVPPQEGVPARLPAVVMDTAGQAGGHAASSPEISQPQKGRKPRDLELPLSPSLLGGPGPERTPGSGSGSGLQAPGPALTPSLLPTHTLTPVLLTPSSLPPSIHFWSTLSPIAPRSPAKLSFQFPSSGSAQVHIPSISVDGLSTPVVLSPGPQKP
Outline: as §1

GABPA = target: T3, GABPA (Homo sapiens, UniProt Q06546 1-454); details: protein: recombinant; tags: N-terminal GST; dsDNA, one strand shown
T3 sequence: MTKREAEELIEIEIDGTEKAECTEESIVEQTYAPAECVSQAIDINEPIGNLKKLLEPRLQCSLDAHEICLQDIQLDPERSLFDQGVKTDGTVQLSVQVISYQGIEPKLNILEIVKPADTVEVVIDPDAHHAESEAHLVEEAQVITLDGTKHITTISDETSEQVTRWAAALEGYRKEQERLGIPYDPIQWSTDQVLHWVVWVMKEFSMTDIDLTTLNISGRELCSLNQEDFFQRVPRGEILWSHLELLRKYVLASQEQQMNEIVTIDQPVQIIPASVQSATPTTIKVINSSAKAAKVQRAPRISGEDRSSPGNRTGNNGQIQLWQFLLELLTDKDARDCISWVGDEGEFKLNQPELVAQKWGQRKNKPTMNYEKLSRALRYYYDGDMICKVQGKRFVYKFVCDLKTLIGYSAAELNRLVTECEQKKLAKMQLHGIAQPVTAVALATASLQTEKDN
Outline: as §1

ERG = target: T4, ERG (Homo sapiens, UniProt P11308 1-479); details: protein: recombinant; tags: N-terminal GST; dsDNA, one strand shown
T4 sequence: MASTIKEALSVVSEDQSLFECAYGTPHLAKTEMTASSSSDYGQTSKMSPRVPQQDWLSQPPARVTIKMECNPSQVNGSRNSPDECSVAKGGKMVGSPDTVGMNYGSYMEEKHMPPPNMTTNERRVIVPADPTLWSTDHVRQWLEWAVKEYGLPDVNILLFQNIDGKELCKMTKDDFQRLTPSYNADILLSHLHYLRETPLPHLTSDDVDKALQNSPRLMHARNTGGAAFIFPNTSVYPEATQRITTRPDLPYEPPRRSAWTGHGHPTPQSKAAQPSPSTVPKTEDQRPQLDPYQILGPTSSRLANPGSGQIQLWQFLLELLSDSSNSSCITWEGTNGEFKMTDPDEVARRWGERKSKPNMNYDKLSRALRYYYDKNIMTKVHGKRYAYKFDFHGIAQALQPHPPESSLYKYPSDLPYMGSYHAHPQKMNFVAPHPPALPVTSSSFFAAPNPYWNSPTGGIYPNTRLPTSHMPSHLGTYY
Outline: as §1

ELF1 = ELF1 (Homo sapiens, UniProt P32519 1-619); details: protein: recombinant; tags: N-terminal GST; dsDNA, one strand shown
Chain of ELF1 (P32519 whole entry): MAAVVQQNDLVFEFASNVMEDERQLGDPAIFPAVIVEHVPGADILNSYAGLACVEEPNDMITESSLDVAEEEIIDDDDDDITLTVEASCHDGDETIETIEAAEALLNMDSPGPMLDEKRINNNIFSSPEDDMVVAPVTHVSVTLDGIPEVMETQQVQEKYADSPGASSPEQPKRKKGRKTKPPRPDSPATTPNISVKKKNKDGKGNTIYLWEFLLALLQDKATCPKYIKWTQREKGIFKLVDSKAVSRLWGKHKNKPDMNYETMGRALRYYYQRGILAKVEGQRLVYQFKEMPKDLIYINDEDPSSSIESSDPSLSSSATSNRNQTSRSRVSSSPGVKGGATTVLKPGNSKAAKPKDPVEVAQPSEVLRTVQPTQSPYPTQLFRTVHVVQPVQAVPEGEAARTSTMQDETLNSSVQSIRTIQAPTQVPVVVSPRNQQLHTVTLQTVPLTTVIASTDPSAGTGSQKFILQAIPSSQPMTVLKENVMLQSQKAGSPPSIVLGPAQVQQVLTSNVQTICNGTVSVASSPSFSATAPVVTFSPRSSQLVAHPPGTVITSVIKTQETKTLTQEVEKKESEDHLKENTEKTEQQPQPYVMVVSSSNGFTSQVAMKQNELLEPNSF
Outline: as §1

EHF = target: T5, EHF (Homo sapiens, UniProt Q9NZC4 1-300); details: protein: recombinant; tags: N-terminal GST; dsDNA, one strand shown
T5 sequence: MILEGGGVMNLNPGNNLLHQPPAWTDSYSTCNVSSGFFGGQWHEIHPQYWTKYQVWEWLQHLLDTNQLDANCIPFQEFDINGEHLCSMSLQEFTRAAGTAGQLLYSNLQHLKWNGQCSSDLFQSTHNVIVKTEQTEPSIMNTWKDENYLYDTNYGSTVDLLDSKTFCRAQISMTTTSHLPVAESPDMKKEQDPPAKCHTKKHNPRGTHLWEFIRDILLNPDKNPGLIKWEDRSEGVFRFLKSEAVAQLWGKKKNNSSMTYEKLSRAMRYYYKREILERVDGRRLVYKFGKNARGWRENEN
Outline: as §1

SPI1 = SPI1 (Homo sapiens, UniProt P17947 1-270); details: protein: recombinant; tags: N-terminal GST; dsDNA, one strand shown
Outline: as §1

ELK3 = target: T6, ELK3 (Homo sapiens, UniProt P41970 1-407); details: protein: recombinant; tags: N-terminal GST; dsDNA, one strand shown
T6 sequence: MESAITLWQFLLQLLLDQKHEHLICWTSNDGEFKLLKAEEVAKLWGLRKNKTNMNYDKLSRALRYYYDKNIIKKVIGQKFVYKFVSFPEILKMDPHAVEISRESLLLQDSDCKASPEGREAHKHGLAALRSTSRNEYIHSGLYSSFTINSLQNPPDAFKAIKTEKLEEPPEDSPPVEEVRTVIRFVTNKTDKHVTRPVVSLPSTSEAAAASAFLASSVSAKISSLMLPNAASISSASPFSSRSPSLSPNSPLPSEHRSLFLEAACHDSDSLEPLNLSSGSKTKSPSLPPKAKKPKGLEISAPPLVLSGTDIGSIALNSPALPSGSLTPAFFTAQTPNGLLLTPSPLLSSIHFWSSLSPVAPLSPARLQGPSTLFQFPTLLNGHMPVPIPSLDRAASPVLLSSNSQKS
Outline: as §1

FEV = target: T7, FEV (Homo sapiens, UniProt Q99581 1-238); details: protein: recombinant; tags: N-terminal GST; dsDNA, one strand shown
T7 sequence: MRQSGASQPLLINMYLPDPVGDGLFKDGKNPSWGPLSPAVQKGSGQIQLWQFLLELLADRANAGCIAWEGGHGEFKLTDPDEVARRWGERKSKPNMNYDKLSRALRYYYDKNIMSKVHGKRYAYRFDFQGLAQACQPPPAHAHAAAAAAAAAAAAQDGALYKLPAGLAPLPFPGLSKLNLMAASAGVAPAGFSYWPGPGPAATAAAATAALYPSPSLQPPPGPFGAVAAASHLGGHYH
Outline: as §1

ETV5 = ETV5 (Homo sapiens, UniProt P41161 1-510); details: protein: recombinant; tags: N-terminal GST; dsDNA, one strand shown
Chain of ETV5 (P41161 whole entry): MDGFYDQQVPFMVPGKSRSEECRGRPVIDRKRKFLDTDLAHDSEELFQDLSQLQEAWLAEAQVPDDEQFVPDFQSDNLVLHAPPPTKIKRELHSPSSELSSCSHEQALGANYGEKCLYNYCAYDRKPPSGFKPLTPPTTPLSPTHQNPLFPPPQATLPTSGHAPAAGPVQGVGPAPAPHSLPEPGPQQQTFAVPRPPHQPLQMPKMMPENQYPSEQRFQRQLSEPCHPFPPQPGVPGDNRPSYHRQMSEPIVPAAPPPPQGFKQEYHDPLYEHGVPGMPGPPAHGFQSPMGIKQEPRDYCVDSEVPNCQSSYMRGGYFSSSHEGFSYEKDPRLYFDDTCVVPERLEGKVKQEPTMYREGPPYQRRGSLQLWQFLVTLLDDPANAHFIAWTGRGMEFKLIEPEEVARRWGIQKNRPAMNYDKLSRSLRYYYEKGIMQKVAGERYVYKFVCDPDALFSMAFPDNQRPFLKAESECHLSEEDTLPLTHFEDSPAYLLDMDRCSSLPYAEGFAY
Outline: as §1

HSF1 = HSF1 (Homo sapiens, UniProt Q00613 1-529); details: protein: recombinant; tags: N-terminal GST; chain copies: 3; dsDNA, one strand shown
Chain of HSF1 (Q00613 whole entry): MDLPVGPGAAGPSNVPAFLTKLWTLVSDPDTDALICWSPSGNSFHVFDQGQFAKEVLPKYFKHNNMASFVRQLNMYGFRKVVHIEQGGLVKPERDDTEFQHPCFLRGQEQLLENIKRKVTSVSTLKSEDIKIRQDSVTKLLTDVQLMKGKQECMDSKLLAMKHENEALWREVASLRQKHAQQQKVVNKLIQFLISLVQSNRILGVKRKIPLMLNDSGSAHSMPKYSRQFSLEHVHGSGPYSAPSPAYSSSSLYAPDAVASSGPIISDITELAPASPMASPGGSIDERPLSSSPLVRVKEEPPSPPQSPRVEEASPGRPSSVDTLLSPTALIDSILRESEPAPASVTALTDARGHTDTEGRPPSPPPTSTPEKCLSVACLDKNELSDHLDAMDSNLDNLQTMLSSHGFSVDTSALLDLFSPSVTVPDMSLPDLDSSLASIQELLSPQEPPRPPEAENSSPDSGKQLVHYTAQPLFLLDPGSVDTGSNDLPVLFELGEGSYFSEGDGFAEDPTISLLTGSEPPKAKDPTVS
Outline: as §1

SPIC = target: T8, SPIC (Homo sapiens, UniProt Q8N5J4 1-248); details: protein: recombinant; tags: N-terminal GST; dsDNA, one strand shown
T8 sequence: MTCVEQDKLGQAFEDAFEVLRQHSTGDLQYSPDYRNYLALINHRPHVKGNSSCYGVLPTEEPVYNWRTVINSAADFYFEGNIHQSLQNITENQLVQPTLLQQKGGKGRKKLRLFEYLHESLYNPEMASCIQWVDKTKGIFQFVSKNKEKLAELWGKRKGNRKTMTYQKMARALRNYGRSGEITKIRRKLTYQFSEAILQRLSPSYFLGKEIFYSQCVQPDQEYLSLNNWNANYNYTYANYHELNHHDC
Outline: as §1

ELF4 = ELF4 (Homo sapiens, UniProt Q99607 1-663); details: protein: recombinant; tags: N-terminal GST; dsDNA, one strand shown
Chain of ELF4 (Q99607 whole entry): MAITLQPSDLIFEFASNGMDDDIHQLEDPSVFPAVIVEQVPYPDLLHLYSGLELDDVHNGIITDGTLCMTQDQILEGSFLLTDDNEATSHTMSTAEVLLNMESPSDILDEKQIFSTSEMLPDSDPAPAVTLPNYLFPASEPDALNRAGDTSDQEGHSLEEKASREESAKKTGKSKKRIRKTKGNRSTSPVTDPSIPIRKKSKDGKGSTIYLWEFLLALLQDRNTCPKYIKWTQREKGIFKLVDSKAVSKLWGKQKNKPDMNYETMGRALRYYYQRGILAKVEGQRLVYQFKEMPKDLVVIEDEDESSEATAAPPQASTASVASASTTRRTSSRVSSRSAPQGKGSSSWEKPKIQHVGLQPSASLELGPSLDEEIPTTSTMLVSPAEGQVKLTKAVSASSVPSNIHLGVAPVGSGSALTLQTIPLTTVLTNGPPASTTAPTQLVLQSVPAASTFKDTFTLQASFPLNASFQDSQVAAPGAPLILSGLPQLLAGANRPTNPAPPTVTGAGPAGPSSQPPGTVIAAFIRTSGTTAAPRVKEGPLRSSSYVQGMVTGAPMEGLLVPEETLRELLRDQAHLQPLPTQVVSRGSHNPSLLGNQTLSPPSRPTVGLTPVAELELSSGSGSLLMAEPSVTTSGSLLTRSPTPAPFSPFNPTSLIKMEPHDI
Outline: as §1

ELK4 = target: T9, ELK4 (Homo sapiens, UniProt P28324-2 1-405); details: protein: recombinant; tags: N-terminal GST; dsDNA, one strand shown
T9 sequence: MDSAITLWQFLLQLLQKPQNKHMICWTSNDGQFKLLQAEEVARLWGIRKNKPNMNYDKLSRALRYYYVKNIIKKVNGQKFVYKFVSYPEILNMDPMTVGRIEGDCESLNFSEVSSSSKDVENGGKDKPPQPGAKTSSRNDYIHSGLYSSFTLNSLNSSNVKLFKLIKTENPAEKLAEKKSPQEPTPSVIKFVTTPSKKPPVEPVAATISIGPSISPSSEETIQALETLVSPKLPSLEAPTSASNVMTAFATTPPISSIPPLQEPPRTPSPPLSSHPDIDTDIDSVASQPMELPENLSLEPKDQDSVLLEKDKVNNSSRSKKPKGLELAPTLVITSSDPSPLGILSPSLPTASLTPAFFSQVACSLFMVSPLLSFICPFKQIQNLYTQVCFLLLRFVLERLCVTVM
Outline: as §1

ETV2 = target: T10, ETV2 (Homo sapiens, UniProt O00321 1-342); details: protein: recombinant; tags: N-terminal GST; dsDNA, one strand shown
T10 sequence: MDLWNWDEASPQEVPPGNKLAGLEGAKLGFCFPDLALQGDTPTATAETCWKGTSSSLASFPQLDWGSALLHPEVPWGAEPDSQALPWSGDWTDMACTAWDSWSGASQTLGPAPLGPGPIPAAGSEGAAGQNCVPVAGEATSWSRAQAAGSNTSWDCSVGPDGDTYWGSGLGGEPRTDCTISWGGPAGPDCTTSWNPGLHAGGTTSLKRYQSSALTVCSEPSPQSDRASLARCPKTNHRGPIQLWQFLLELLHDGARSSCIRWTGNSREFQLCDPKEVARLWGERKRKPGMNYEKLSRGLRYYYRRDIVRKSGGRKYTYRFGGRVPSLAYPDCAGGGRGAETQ
Outline: as §1

ELF3 = target: T11, ELF3 (Homo sapiens, UniProt P78545 1-371); details: protein: recombinant; tags: N-terminal GST; dsDNA, one strand shown
T11 sequence: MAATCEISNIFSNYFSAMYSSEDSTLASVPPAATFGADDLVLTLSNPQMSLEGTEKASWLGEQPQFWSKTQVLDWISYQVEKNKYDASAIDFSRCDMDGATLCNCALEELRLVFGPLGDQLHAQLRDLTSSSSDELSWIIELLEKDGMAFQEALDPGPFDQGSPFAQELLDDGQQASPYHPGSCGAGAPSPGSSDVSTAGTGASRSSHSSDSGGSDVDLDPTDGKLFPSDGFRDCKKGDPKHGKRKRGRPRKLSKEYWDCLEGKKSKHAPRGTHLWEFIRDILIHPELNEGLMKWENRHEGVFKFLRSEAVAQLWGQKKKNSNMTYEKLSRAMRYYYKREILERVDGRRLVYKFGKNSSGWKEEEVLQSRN
Outline: as §1

CRX = CRX (Homo sapiens, UniProt O43186 1-299); details: protein: recombinant; tags: N-terminal GST; dsDNA, one strand shown
Chain of CRX (O43186 whole entry): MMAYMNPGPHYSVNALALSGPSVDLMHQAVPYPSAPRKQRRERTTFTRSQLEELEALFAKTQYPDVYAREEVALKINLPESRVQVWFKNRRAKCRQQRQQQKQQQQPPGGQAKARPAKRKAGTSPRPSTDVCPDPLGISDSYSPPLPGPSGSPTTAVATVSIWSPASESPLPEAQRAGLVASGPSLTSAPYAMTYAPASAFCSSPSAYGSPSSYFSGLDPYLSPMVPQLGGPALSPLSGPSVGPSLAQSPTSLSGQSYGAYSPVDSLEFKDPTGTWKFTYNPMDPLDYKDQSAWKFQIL
Outline: as §1

ETV1 = ETV1 (Homo sapiens, UniProt P50549 1-477); details: protein: recombinant; tags: N-terminal GST; dsDNA, one strand shown
Chain of ETV1 (P50549 whole entry): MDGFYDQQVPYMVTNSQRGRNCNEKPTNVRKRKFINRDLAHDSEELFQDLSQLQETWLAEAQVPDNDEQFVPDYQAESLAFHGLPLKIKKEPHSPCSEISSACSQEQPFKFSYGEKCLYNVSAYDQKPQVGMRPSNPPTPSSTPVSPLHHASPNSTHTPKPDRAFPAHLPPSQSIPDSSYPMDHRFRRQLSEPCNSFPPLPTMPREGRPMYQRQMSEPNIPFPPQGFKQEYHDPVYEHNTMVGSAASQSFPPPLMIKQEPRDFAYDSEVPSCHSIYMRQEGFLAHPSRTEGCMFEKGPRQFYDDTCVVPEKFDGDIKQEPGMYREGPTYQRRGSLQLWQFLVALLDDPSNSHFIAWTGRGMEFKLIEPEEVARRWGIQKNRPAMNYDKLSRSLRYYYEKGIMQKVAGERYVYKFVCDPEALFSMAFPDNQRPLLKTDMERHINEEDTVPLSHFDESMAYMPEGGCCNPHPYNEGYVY
Outline: as §1

Q: AAGCAG was tested. Which binding signal (FLI1) did it give?
A: 1.1 fold enrichment (6-mer frequency, TF over GST control)

Q: And the binding signal (ELK1)?
A: 1.14 fold enrichment (6-mer frequency, TF over GST control)

Q: And the binding signal (GABPA)?
A: 1.13 fold enrichment (6-mer frequency, TF over GST control)

Q: What about the binding signal (ERG) of the same sequence?
A: 1.11 fold enrichment (6-mer frequency, TF over GST control)

Q: What about the binding signal (ELF1) of the same sequence?
A: 1.12 fold enrichment (6-mer frequency, TF over GST control)

Q: And the binding signal (EHF)?
A: 1.12 fold enrichment (6-mer frequency, TF over GST control)

Q: And the binding signal (SPI1)?
A: 1.24 fold enrichment (6-mer frequency, TF over GST control)

Q: And the binding signal (ELK3)?
A: 1.23 fold enrichment (6-mer frequency, TF over GST control)

Q: And the binding signal (FEV)?
A: 1.09 fold enrichment (6-mer frequency, TF over GST control)

Q: What about the binding signal (ETV5) of the same sequence?
A: 1.18 fold enrichment (6-mer frequency, TF over GST control)

Q: And the binding signal (HSF1)?
A: 1.05 fold enrichment (6-mer frequency, TF over GST control)

Q: And the binding signal (SPIC)?
A: 1.09 fold enrichment (6-mer frequency, TF over GST control)

Q: What about the binding signal (ELF4) of the same sequence?
A: 1.12 fold enrichment (6-mer frequency, TF over GST control)

Q: And the binding signal (ELK4)?
A: 1.06 fold enrichment (6-mer frequency, TF over GST control)

Q: What about the binding signal (ETV2) of the same sequence?
A: 1.13 fold enrichment (6-mer frequency, TF over GST control)

Q: What about the binding signal (ELF3) of the same sequence?
A: 1.04 fold enrichment (6-mer frequency, TF over GST control)

Q: What about the binding signal (CRX) of the same sequence?
A: 1.11 fold enrichment (6-mer frequency, TF over GST control)

Q: And the binding signal (ETV1)?
A: 1.19 fold enrichment (6-mer frequency, TF over GST control)

— publication PMC7862700, “An all-to-all approach to the identification of sequence-specific readers for epigenetic DNA modifications on cytosine”
